Compounds with a hit are over-represented: about 2.3% of the library has one in this group of screens.
CHRM1 agonist: agonists of human M1 muscarinic receptor; hit rate 0.33% among 360,000; P11229; CHO-K1 hM1, Fluo-8 calcium fluorescence, agonist mode; 0% DMSO, 100% acetylcholine EC100; activation, % at 3 µM;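 active = activation above the run's mean compound activation plus 3 SD, cut at about 16% in these data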;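 also: peak over basal fluorescence ratio within a 140 s kinetic read after compound addition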
Target sequence (P11229 whole entry, looked up): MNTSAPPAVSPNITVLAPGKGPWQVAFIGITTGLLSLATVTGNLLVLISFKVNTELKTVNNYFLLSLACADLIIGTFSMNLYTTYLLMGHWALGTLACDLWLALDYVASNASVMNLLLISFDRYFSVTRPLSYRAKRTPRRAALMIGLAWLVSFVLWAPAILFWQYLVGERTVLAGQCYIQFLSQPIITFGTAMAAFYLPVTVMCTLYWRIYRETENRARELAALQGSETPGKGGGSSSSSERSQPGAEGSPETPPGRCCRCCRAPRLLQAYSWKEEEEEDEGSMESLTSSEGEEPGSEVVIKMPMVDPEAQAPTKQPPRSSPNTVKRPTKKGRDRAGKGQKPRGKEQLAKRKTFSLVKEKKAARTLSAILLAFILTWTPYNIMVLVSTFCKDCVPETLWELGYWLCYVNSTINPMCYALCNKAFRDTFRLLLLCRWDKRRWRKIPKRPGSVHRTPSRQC
CHRM1 antagonist: antagonists of human M1 muscarinic receptor. P11229. CHO-K1 hM1, Fluo-8 calcium fluorescence, ACh EC80 antagonist. inhibition, % at 3 µM. hit rate 1.3% among 360,000. AID 588852;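 active = percent inhibition above its own plate's cutoff, namely the mean of that plate's compound wells plus 3 SD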;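 also: peak over basal fluorescence ratio during 140 s after agonist addition; 0% = ACh EC80 plus DMSO and 100% = DMSO alone without agonist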
CHO-K1 Ca ag: counter-screen for M1 agonists: effect in parental CHO-K1 cells; Fluo-8 calcium fluorescence; scaled to maximal ATP response, vehicle zero; activation, % at 3 µM; hit rate 0.48% among 360,000; AID 602248; in the data active = activation above about 15%;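 also: untransfected CHO-K1 host cells lacking M1 receptor as counterscreen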
CHO-K1 Ca antag: nonselective inhibitor or artifact in parental CHO-K1 cells; ATP-induced calcium, Fluo-8 fluorescence; inhibition, % at 3 µM; hit rate 0.6% among 360,000;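 active = inhibition above a per-plate cutoff, the plate's mean sample inhibition plus 3 SD, cut at about 24% in these data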;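 also: 0% = DMSO plus EC80 ATP and 100% = DMSO alone without ATP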
CHO-K1 Ca PAM: counter-screen for M1 PAMs: effect in parental CHO-K1 cells. ATP EC20, Fluo-8 calcium fluorescence; 0% at ATP EC20, 100% at ATP max. activation, % at 3 µM. hit rate 0.02% among 360,000;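 active = activation above the run cutoff, the mean activation of all test compounds plus 3 SD, cut at about 40% in these data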;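 also: peak over basal fluorescence ratio in a 140 s read after ATP addition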
CHRM1 PAM: human CHRM1 positive allosteric modulation. P11229. CHO-K1 hM1, Fluo-8 calcium fluorescence, ACh EC20; 0% = ACh EC20, 100% = maximal ACh. activation, % at 3 µM. hit rate 0.088% among 360,000. AID 588819; in the data active = activation above about 19%, passing the limit was not always enough
Numbers without * were called inactive.

SMILES	CHRM1 agonist	CHRM1 antagonist	CHO-K1 Ca ag	CHO-K1 Ca antag	CHO-K1 Ca PAM	CHRM1 PAM
COc1ccc(Cc2noc(CN3CCN(c4ccc(Cl)cn4)CC3)n2)cc1OC	-4	3	22*	4	0	1
COc1ccc(S(=O)(=O)Nc2ccccc2C(=O)NCc2ccco2)cc1	-3	-7	1	-2	15	6
CCN(CC)S(=O)(=O)c1cccc(NC(=S)NC(=O)/C=C/c2ccc(S(=O)(=O)N3CCOCC3)cc2)c1	-5	14	1	27*	-14	-7
O=C(c1ccoc1)N1CCC2(CCCN(Cc3ccc(F)c(F)c3)C2)C1 (configuration not stated)	-6	55*	0	-4	6	-22
Cc1nn(-c2ccccc2)c(Cl)c1/C=C/C(=O)c1ccccc1	-1	-26	0	28*	-6	2
O=Cc1ccc(N2CCCC2)c([N+](=O)[O-])c1	-7	-7	0	-14	23	12
COC(=O)c1oc2ccccc2c1NC(=O)c1ccccc1O	-4	-1	3	1	11	0
CCN(CC)S(=O)(=O)c1cccc(NC(=O)COC(=O)c2[nH]c(C)c(C(C)=O)c2C)c1	4	31*	8	8	7	-16
Cc1noc(C)c1NC(=O)Nc1ccc2c(c1)C(=O)N([C@H](C)CO)C[C@@H](C)[C@@H](CN(C)S(=O)(=O)c1cn(C)cn1)OCCCC[C@H](C)O2	-3	-3	0	26*	10	1
O=C(Cc1ccccc1Cl)c1ccccc1	2	-14	0	-11	-9	32*
COc1ccc(OCC(=O)Nc2ccc3c(c2)nc(CCN2CCN(c4ccccn4)CC2)n3C)cc1	-3	64*	5	4	2	-29
COC(=O)c1sc(S(=O)(=O)N2CCCCC2)c(C(=O)OC)c1C	-6	21*	0	-3	12	-27
CCOC(=O)c1nnc(-c2cccs2)nc1NC(C)C	-2	-8	0	25*	-5	10
COc1ccccc1C(CNC(=O)C(C)Oc1ccc(Br)cc1)N1CCCC1 (configuration not stated)	-6	31*	1	-2	11	-22
COc1ccc(Cc2nnc(NC(=O)c3ccccc3F)s2)cc1OC	1	-16	1	-2	10	13
Cc1cccc(N2CCN(C(=O)C3CCC(=O)N(Cc4ccccc4F)C3)CC2)c1C (configuration not stated)	-1	-8	7	-15	21	2
Cn1c(-c2cccc(Br)c2)cnc1NCc1ccccc1O	-8	-5	2	-2	13	1
COc1ccc(COC(=O)C2=C(C)NC(=O)NC2c2ccc(OC)c(OC)c2)cc1 (configuration not stated)	4	-10	0	24*	-3	18
O=C(O)Cc1ccc2c(c1)Cc1cccnc1O2	-3	-12	0	-2	11	10
O=C(c1cc(-c2ccccc2Cl)on1)N1CCN(C(=O)c2ccco2)CC1	2	-44	0	-13	15	14
CCN(CC(=O)Nc1ccc(OC)c(Cl)c1)CC(=O)NC(C)C	-3	18	4	1	-6	-9
COc1cc(C(=O)Nc2ccc(Nc3ccccc3)cc2)cc(OC)c1OC	-3	-8	3	-5	5	2
COc1ccc(C2=NS(=O)(=O)N(C)C(C(=O)N3CCc4ccccc4C3)=C2)cc1OC	-1	25*	8	11	14	-19
CN(C)S(=O)(=O)N1CCC(Oc2cccc(C(=O)NCCC3=CCCCC3)c2)CC1	3	20	16*	2	-3	-16
CCn1nccc1NC(=O)c1csc([C@H]2C[C@H](O)[C@@H](CO)O2)n1	-2	1	0	5	2	-1
COC(=O)/C=C/CC(C)OS(N)(=O)=O (configuration not stated)	0	-6	1	-6	-11	16
COc1cc(C(=O)NCC(c2ccco2)N2CCCC2)ccc1OCc1ccc(Cl)cc1Cl (configuration not stated)	-6	49*	4	-16	8	-24
c1ccc(C2CCC(N3CCN(c4ccccc4)CC3)CC2)cc1 (configuration not stated)	-10	-3	2	-5	3	-11

Bioassay records deposited in PubChem by The Scripps Research Institute Molecular Screening Center.
